Reference: article PMC7862700, “An all-to-all approach to the identification of sequence-specific readers for epigenetic DNA modifications on cytosine”

Tests used:
Test in all cases: DAPPL (digital affinity profiling via proximity ligation, sequencing); 10 mM Tris-HCl pH 7.5, 50 mM NaCl, 1 mM DTT, 4% glycerol, room temperature, 30 min; GST-TFs on glutathione beads, 16-mer random dsDNA library, 0.1% formaldehyde crosslink after washing; high values mean tight binding
Conditions in all cases: protein: recombinant; tags: N-terminal GST; dsDNA, one strand shown
ERF = biological target: T1, ERF (Homo sapiens, UniProt P50548 1-548)
T1 sequence: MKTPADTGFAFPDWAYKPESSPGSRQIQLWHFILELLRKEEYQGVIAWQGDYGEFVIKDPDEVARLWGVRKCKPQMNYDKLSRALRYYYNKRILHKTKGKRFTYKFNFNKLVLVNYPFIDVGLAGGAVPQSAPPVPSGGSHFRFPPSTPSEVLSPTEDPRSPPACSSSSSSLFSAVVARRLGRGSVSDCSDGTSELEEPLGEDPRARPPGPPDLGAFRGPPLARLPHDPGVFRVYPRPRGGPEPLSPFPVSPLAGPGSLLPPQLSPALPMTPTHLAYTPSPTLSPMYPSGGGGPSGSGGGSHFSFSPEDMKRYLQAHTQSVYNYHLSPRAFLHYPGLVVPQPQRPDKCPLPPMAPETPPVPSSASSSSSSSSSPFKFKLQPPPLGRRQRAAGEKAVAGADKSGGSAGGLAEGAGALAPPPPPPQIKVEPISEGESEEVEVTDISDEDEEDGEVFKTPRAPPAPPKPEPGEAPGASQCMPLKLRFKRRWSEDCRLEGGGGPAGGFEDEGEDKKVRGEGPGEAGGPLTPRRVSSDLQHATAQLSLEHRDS
How it was run: (§1)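 Pools were built from human transcription factors expressed in yeast as GST fusions, captured on glutathione beads and DNA-barcoded, along with a tag-only sample. Incubation with 200 nmole of a 16-mer random double-stranded DNA library lasted 30 min at room temperature in Tris/NaCl/DTT/glycerol buffer, and was followed by washing, 0.1% formaldehyde crosslinking, proximity ligation, PCR amplification and Illumina NextSeq500 sequencing. Binding signal is the quotient of each hexamer's read frequency for a factor and its frequency for the tag-only sample.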

ETS2 = biological target: T2, ETS2 (Homo sapiens, UniProt P15036 1-469)
T2 sequence: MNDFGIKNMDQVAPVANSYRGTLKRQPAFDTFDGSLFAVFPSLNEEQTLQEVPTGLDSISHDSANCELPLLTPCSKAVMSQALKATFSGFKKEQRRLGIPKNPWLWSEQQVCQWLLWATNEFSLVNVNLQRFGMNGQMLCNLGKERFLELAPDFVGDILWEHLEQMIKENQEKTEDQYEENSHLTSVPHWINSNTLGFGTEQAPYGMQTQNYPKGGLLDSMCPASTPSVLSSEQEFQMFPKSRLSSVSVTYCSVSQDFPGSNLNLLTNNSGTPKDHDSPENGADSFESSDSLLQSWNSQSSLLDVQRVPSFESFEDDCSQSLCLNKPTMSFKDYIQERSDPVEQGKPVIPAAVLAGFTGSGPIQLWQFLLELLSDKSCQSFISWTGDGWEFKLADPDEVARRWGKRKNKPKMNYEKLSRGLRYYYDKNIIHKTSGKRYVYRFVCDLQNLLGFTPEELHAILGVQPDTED
How it was run: as §1

ELF5 = biological target: T3, ELF5 (Homo sapiens, UniProt Q9UKW6-2 1-255)
T3 sequence: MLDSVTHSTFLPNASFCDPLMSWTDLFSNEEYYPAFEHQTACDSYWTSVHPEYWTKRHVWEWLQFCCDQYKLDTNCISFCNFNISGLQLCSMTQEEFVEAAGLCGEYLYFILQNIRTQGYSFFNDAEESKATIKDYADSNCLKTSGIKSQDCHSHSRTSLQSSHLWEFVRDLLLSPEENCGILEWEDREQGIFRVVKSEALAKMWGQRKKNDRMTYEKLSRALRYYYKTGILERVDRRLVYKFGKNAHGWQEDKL
How it was run: as §1

ETV3 = biological target: T4, ETV3 (Homo sapiens, UniProt P41162-2 1-143)
T4 sequence: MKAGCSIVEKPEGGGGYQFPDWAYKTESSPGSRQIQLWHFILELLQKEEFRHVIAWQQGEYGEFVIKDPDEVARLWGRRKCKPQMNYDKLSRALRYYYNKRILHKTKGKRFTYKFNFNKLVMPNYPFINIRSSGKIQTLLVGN
How it was run: as §1

SPDEF = biological target: T5, SPDEF (Homo sapiens, UniProt O95238 1-335)
T5 sequence: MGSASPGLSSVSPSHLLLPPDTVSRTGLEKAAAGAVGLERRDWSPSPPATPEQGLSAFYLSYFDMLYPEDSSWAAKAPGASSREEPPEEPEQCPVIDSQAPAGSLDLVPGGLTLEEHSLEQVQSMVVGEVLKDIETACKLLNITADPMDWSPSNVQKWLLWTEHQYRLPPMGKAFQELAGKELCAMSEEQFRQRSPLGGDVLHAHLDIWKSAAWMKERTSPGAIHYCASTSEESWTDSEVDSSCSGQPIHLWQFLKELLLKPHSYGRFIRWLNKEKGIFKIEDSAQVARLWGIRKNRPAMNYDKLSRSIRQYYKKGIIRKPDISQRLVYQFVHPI
How it was run: as §1

ETV7 = biological target: T6, ETV7 (Homo sapiens, UniProt Q9Y603 1-341)
T6 sequence: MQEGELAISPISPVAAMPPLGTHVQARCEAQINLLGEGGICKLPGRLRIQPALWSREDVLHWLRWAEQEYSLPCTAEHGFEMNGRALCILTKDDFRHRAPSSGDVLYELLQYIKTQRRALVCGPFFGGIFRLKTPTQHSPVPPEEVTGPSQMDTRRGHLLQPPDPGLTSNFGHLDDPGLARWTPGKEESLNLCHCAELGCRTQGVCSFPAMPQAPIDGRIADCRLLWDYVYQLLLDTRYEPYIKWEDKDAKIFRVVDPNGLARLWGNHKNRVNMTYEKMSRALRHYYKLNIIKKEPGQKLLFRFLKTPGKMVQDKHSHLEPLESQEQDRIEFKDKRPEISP
How it was run: as §1

ETV6 = ETV6 (Homo sapiens, UniProt P41212 1-452)
How it was run: as §1

ETV3L = biological target: T7, ETV3L (Homo sapiens, UniProt Q6ZN32 1-361)
T7 sequence: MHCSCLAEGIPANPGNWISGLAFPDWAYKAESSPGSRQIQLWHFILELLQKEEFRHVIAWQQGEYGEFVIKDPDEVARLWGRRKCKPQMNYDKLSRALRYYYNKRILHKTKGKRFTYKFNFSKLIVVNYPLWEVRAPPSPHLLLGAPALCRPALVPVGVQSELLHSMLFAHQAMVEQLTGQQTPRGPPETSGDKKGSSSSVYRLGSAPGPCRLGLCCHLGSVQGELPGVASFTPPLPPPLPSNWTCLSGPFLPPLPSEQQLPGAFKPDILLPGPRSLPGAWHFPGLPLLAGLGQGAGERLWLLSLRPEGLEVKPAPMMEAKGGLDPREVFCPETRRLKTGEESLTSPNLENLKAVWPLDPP
How it was run: as §1

ETV6, sequence (P41212 whole entry): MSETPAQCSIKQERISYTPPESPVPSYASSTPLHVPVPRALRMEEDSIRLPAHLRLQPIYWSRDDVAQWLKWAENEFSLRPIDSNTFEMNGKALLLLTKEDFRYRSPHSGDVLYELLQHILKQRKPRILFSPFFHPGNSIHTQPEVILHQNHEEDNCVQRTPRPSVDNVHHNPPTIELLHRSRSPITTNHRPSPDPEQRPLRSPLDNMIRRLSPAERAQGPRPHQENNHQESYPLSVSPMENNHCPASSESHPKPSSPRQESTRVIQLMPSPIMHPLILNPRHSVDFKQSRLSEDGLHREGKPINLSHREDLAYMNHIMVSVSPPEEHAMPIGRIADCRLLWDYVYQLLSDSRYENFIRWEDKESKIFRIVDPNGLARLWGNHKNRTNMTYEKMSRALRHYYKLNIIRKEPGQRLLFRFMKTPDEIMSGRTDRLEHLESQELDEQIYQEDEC

Sequence	binding signal (ERF)	binding signal (ETS2)	binding signal (ELF5)	binding signal (ETV3)	binding signal (SPDEF)	binding signal (ETV7)	binding signal (ETV6)	binding signal (ETV3L)
GCCCAT	1.05 fold enrichment (6-mer frequency, TF over GST control)	1 fold enrichment (6-mer frequency, TF over GST control)	1.01 fold enrichment (6-mer frequency, TF over GST control)	1.01 fold enrichment (6-mer frequency, TF over GST control)				
AACGTA	1.05 fold enrichment (6-mer frequency, TF over GST control)		1 fold enrichment (6-mer frequency, TF over GST control)	1.04 fold enrichment (6-mer frequency, TF over GST control)	1.01 fold enrichment (6-mer frequency, TF over GST control)	1.05 fold enrichment (6-mer frequency, TF over GST control)	1.03 fold enrichment (6-mer frequency, TF over GST control)	
CAGATG	1.11 fold enrichment (6-mer frequency, TF over GST control)	1.05 fold enrichment (6-mer frequency, TF over GST control)		1.02 fold enrichment (6-mer frequency, TF over GST control)		1.13 fold enrichment (6-mer frequency, TF over GST control)	1.03 fold enrichment (6-mer frequency, TF over GST control)	
TAAGGT	1.06 fold enrichment (6-mer frequency, TF over GST control)	1.06 fold enrichment (6-mer frequency, TF over GST control)	1.05 fold enrichment (6-mer frequency, TF over GST control)	1.11 fold enrichment (6-mer frequency, TF over GST control)	1.15 fold enrichment (6-mer frequency, TF over GST control)	1.04 fold enrichment (6-mer frequency, TF over GST control)	1.08 fold enrichment (6-mer frequency, TF over GST control)	
CATGAA	1.02 fold enrichment (6-mer frequency, TF over GST control)	1.07 fold enrichment (6-mer frequency, TF over GST control)	1.04 fold enrichment (6-mer frequency, TF over GST control)	1.14 fold enrichment (6-mer frequency, TF over GST control)	1.03 fold enrichment (6-mer frequency, TF over GST control)			
AGTTAA	1.1 fold enrichment (6-mer frequency, TF over GST control)	1.06 fold enrichment (6-mer frequency, TF over GST control)	1.03 fold enrichment (6-mer frequency, TF over GST control)	1.13 fold enrichment (6-mer frequency, TF over GST control)	1.01 fold enrichment (6-mer frequency, TF over GST control)	1.01 fold enrichment (6-mer frequency, TF over GST control)	1.11 fold enrichment (6-mer frequency, TF over GST control)	
TTAGGT	1.19 fold enrichment (6-mer frequency, TF over GST control)	1.13 fold enrichment (6-mer frequency, TF over GST control)	1.02 fold enrichment (6-mer frequency, TF over GST control)	1.06 fold enrichment (6-mer frequency, TF over GST control)	1.09 fold enrichment (6-mer frequency, TF over GST control)	1.09 fold enrichment (6-mer frequency, TF over GST control)	1.16 fold enrichment (6-mer frequency, TF over GST control)	
TCGTAC	1.01 fold enrichment (6-mer frequency, TF over GST control)	1.07 fold enrichment (6-mer frequency, TF over GST control)	1.02 fold enrichment (6-mer frequency, TF over GST control)	1.02 fold enrichment (6-mer frequency, TF over GST control)	1.06 fold enrichment (6-mer frequency, TF over GST control)	1.15 fold enrichment (6-mer frequency, TF over GST control)	1.08 fold enrichment (6-mer frequency, TF over GST control)	
GGAATT	1.08 fold enrichment (6-mer frequency, TF over GST control)	1.21 fold enrichment (6-mer frequency, TF over GST control)	1.28 fold enrichment (6-mer frequency, TF over GST control)	1.2 fold enrichment (6-mer frequency, TF over GST control)	1.16 fold enrichment (6-mer frequency, TF over GST control)	1.15 fold enrichment (6-mer frequency, TF over GST control)	1.14 fold enrichment (6-mer frequency, TF over GST control)	
GTCTAA	1.12 fold enrichment (6-mer frequency, TF over GST control)	1.04 fold enrichment (6-mer frequency, TF over GST control)	1.03 fold enrichment (6-mer frequency, TF over GST control)			1.05 fold enrichment (6-mer frequency, TF over GST control)		
CCTAGA	1.05 fold enrichment (6-mer frequency, TF over GST control)	1.05 fold enrichment (6-mer frequency, TF over GST control)			1.01 fold enrichment (6-mer frequency, TF over GST control)			
GGCCCT	1.02 fold enrichment (6-mer frequency, TF over GST control)			1.03 fold enrichment (6-mer frequency, TF over GST control)		1.03 fold enrichment (6-mer frequency, TF over GST control)		
CAGAAT	1 fold enrichment (6-mer frequency, TF over GST control)		1.02 fold enrichment (6-mer frequency, TF over GST control)		1.06 fold enrichment (6-mer frequency, TF over GST control)		1.02 fold enrichment (6-mer frequency, TF over GST control)	
CGGTAT	1.02 fold enrichment (6-mer frequency, TF over GST control)	1.01 fold enrichment (6-mer frequency, TF over GST control)	1.1 fold enrichment (6-mer frequency, TF over GST control)	1.05 fold enrichment (6-mer frequency, TF over GST control)	1.32 fold enrichment (6-mer frequency, TF over GST control)		1.06 fold enrichment (6-mer frequency, TF over GST control)	
CTCAGG	1.02 fold enrichment (6-mer frequency, TF over GST control)	1.12 fold enrichment (6-mer frequency, TF over GST control)	1.04 fold enrichment (6-mer frequency, TF over GST control)	1.01 fold enrichment (6-mer frequency, TF over GST control)	1 fold enrichment (6-mer frequency, TF over GST control)		1.08 fold enrichment (6-mer frequency, TF over GST control)	
CACGCG		1.13 fold enrichment (6-mer frequency, TF over GST control)	1.17 fold enrichment (6-mer frequency, TF over GST control)	1.09 fold enrichment (6-mer frequency, TF over GST control)	1.23 fold enrichment (6-mer frequency, TF over GST control)	1.13 fold enrichment (6-mer frequency, TF over GST control)	1.18 fold enrichment (6-mer frequency, TF over GST control)	1.22 fold enrichment (6-mer frequency, TF over GST control)
TGTGAC		1.14 fold enrichment (6-mer frequency, TF over GST control)	1.1 fold enrichment (6-mer frequency, TF over GST control)	1.17 fold enrichment (6-mer frequency, TF over GST control)	1.2 fold enrichment (6-mer frequency, TF over GST control)	1.12 fold enrichment (6-mer frequency, TF over GST control)	1.07 fold enrichment (6-mer frequency, TF over GST control)	1.22 fold enrichment (6-mer frequency, TF over GST control)
